Test results: PubChem BioAssay AID463173 (ICCB-Longwood Screening Facility, Harvard Medical School, 2010)
The whole screen tested about 52,000 compounds, of which about 1,700 (3.3%) were called active. This excerpt belongs to a sample that is enriched for actives. Unmarked numbers belong to inactive results. Cut-off read from the data, not from the text of the source: active = survival mostly below about 52% (no sharp cut-off); inactive = mostly above about 56%.

system: Wild type; assay: growth inhibition of S. aureus wild type versus tarO mutant, primary screen, teichoic acid synthesis inhibitors, RN4220, OD600 (AID 463173); conditions: S. aureus RN4220 wild type/DeltatarO growth, OD600, 18 h, stronger effect = lower value, screened at 18.75 µg/mL (by protocol)

SMILES	survival
O=C(Nc1c(Cl)cccc1Cl)c1cc(-c2cccc(O)c2)on1	5% (active)
Cc1ccccc1C(=O)Nc1cccc(-c2cn3cccnc3n2)c1	105%
CCCn1c(-c2cccc(Br)c2)nc2ccccc21	3% (active)
COc1ccc(Nc2nc(-c3ccc(C)cc3)nc3ccccc23)c(OC)c1	70%
COc1ccccc1C(=O)NC1(C(F)(F)F)C(=O)NC(C)=C1C#N (stereo not drawn)	90%
CC(=O)Nc1nonc1-c1nnc(SCC(=O)Nc2ccccc2)n1-c1ccccc1	51%
COC(=O)c1ccc(NS(=O)(=O)c2ccc3[nH]c4c(c3c2)CCCCC4)cc1	119%
Cc1ccc(CN2CCC(CNc3ncnc4onc(-c5ccc(F)cc5)c34)CC2)cc1	-4% (active)
O=c1c2[nH]c3ccccc3c2nc(SCc2cccc(F)c2)n1-c1ccccc1	53%
CCOC(=O)C(C)(C)Sc1nnc(COc2ccccc2)n1CC	100%
CCCC(=O)C1=C(c2ccc(C)cc2)N(C(=O)CCC)n2cnnc2S1	134%
COc1ccc(Cl)cc1NC(=O)c1cnc(SC)nc1-c1ccccc1	22%
CCCCNC(=O)c1[nH]c2ccccc2c1Sc1ccc(C)cc1	83%
CCN1C(=O)c2ccccc2S(=O)c2ccc(C(=O)N3CCN(c4ccccc4)CC3)cc21 (stereo not drawn)	83%
CC(C)n1nnnc1SCC(=O)OC1CCCCC1	127%
COc1cccc(CNC(=O)CN2C(=O)COc3ccc(S(=O)(=O)Nc4ccccc4)cc32)c1	73%
O=C(COCc1cc(-c2cccs2)on1)N1CCN(c2ccc(F)cc2)CC1	73%
OCCCn1c(-c2ccc(F)cc2)csc1=Nc1ccc(F)cc1	9% (active)
C=Cc1ccc(Cn2nc(-c3ccc(C)cc3)ccc2=O)cc1	57%
CCOc1ccc(Cn2nnc3c(=O)[nH]c(C4CCN(C(=O)c5ccccc5)CC4)nc32)cc1	3% (active)
Cc1cc(C)cc(NS(=O)(=O)c2ccc3c(c2)NC(=O)C(C)S3)c1 (stereo not drawn)	12% (active)
O=c1c2c3c(sc2nnn1Cc1ccc(Br)cc1)CCCC3	28%
CCc1nc2ccccc2n1CCCCOc1ccccc1C	24% (active)
Cc1ccc2c(c1)N(C(=O)N1CCC(C(=O)Nc3cccc(F)c3)CC1)CCO2	70%
O=C(CN1C(=O)C(c2ccc(F)cc2)=NC12CCCCCC2)Nc1ccc(F)c(Cl)c1	76%

SMILES	survival
COc1ccc(S(=O)(=O)n2nc(C)c(S(=O)(=O)N3CCCCCC3)c2C)cc1OC	1% (active)
CCC(C)NC(=O)CSc1nc2n[nH]c(C)c2c(=N)n1-c1cc(Cl)ccc1C (stereo not drawn)	72%
COc1ccc(C2C=C(c3ccc(Cl)cc3)Nc3nc(-c4ccc(Cl)cc4)nn32)cc1 (stereo not drawn)	88%
O=C(O)c1snc2c(=O)[nH]cnc12	105%
O=C(Cn1c(=O)n(Cc2ccc(C(=O)NCc3ccc4c(c3)OCO4)cc2)c(=O)c2ccccc21)Nc1ccc(F)cc1F	111%
CCC1CCCCN1C(=O)Cn1c(=O)cc(C(F)(F)F)c2c(C)nn(C)c21 (stereo not drawn)	68%
O=C(NC1CCCCCC1)c1cc2c(Cl)nc3ccccc3c2s1	123%
Cc1ccc2nc(N3CCN(c4cccc(Cl)c4)CC3)c(-n3nc(C)cc3C)nc2c1	3% (active)
CCCCN(CC)CCCNC(=O)c1ccc2c(c1)NC(=O)CN2C	57%
CC(=O)Nc1ccc(NC(=O)c2cc3sccc3n2Cc2ccc(Cl)cc2)cc1	91%
CCOC(=O)N1CCC2(CC1)OC(=O)C(C)=C2C(=O)NCc1cccc(OC)c1	131%
CCc1cc(=O)[nH]c(SCc2nc(-c3ccc(C(F)(F)F)cc3)no2)n1	0% (active)
CCC(C(=O)Nc1ccc(C(C)=O)cc1)n1cnc2nc3c(cc2c1=O)CCCC3 (stereo not drawn)	63%
Cc1ccc(CSCC(=O)N2CCN(c3ccccc3F)CC2)cc1	45%
CCOC(=O)CSc1nc2c(sc3ccccc32)c(=O)n1CCc1ccccc1	75%
CCc1nn2c(=O)cc(COC(=O)c3cccs3)nc2s1	89%
CCc1ccc(-c2nc(CSCC(=O)NCc3ccc(C)cc3)c(C)o2)cc1	0% (active)
Cc1ccc(CNC(=O)c2ccc(CSCc3ccc(Cl)cc3)o2)cc1	85%
CC(Oc1ccccc1F)C(=O)N1CCC(c2nc3ccccc3o2)CC1 (stereo not drawn)	-18% (active)
CC1(C)O[C@H]2[C@@H](O1)[C@@H](C(=O)Nc1ccc(F)c(F)c1)O[C@@H]1OC(C)(C)O[C@@H]12	106%
COC(=O)CSc1nc(-c2ccc(F)cc2)cc(C(F)(F)F)n1	123%
Cc1ccc(C(=O)Nc2cccc3cccnc23)cc1Cl	75%
CCn1c2ccccc2c2cc(NC(=O)COC)ccc21	108%
FC(F)(F)c1cccc(N2CCN(c3nc4ccccc4n4cnnc34)CC2)c1	2% (active)
Fc1ccc(C(c2nnnn2C2CCCC2)N2CCc3ccccc32)cc1 (stereo not drawn)	122%

SMILES	survival
CC(=O)c1cc2c(cc1N/C(=N/S(=O)(=O)c1ccc(C)cc1)c1ccccc1)OCO2	88%
CCN(CC)C(=O)c1sc(NC(=O)C2c3ccccc3Oc3ccccc32)c(C(=O)OC(C)C)c1C	8% (active)
COCCNC(=O)c1sc2ncccc2c1-n1c(C)ccc1C	88%
CCOc1ccccc1CNS(=O)(=O)c1ccc2[nH]c(=O)ccc2c1	71%
CCCCOc1ccc(C(=O)Nc2sc3c(c2C(=O)OCC)CCCCC3)cc1	38%
CCOC(=O)N1CCN(C(=O)CN(c2cccc(Cl)c2)S(=O)(=O)c2ccccc2)CC1	63%
Clc1ccc(CCNC(c2nnc(-c3ccccc3)o2)c2ccccc2Cl)cc1 (stereo not drawn)	3% (active)
COc1cc2cc(CN(Cc3ccc4c(c3)OCO4)C(=O)NCc3ccccc3)c(=O)[nH]c2cc1OC	117%
Cc1ccccc1OCCn1c(CCNC(=O)C(C)(C)C)nc2ccccc21	75%
COc1ccc(Br)cc1C(=O)Nc1cccc2ccc(C)nc12	63%
CCC(C(=O)Nc1cc(F)ccc1F)n1nc(-c2cc(C)ccc2C)ccc1=O (stereo not drawn)	75%
Cc1ccc(S(=O)Cc2nc(-c3ccc(C(=O)NCc4cccc(C)c4)cc3)oc2C)cc1 (stereo not drawn)	99%
CCCCOC(=O)c1cccc(NC(=O)c2cc3ccccc3o2)c1	0% (active)
COC(=O)c1ccc(C2Nc3c(C)cccc3-c3cc(C)nn32)cc1 (stereo not drawn)	-4% (active)
COc1ccc(NS(=O)(=O)c2ccc3[nH]c4c(c3c2)CCCCC4)cc1	127%
Cc1cccn2c(=O)c(C(=O)N3CCN(c4ccc(Cl)cc4)CC3)cnc12	87%
Cc1ccc(-n2ncc3c(NC(C)c4ccccc4)ncnc32)cc1 (stereo not drawn)	73%
COCCc1nn2c(=O)cc(COC(=O)COc3ccccc3C)nc2s1	80%
COc1ccc(CNC(=O)c2cccc(N3CCCS3(=O)=O)c2)cc1OC	63%
CCCCOc1ccc(CNC(=O)c2ccc3c(c2)N(C)C(=O)C2CCCCN32)cc1 (stereo not drawn)	88%
Cc1ccccc1Nc1c(-c2ccsc2)nc2c(C)cccn12	0% (active)
Cc1cccc(NC(=O)CSc2nccn2Cc2ccc(F)cc2)c1C	71%
CCc1ccc(NC(=O)C(CC)n2c(=O)c(C(F)(F)F)nc3ccccc32)cc1 (stereo not drawn)	81%
COc1ccc2c(c1)-c1nc(NC(=O)c3ccc(C)cc3)sc1CC2	14% (active)
CCOCCc1nn2c(=O)cc(COC(=O)c3cccc(C)c3)nc2s1	-6% (active)

SMILES	survival
NC(=O)CSc1nnc(COc2ccccc2)n1C1CCCCC1	110%
CC1=C(C(=O)Nc2ccccc2C)C(c2ccc[nH]2)n2ncnc2N1 (stereo not drawn)	99%
CCOC(=O)c1scc(-c2ccc(C)cc2)c1S(=O)(=O)Nc1ccc(OC)c(Cl)c1	90%
COc1ccc(CN(CCC(c2ccc3c(c2)OCO3)c2ccccc2OC)C(C)=O)cc1 (stereo not drawn)	8% (active)
CCCCNc1cc(NC2CCCCC2)c2c3c(onc13)-c1ccccc1C2=O	117%
COc1ccc(NC(=O)c2oc3ccc(S(=O)(=O)N4CCOCC4)cc3c2C)c(OC)c1	152%
COc1ccc2c(CNCCc3cccs3)c(C(=O)O)n(Cc3ccc(F)cc3Cl)c2c1	115%
O=C(CCn1cnc2onc(-c3ccc(F)cc3)c2c1=O)N1CCN(c2ccccc2)CC1	75%
COc1cc(OC)c(OC)cc1CN1CCc2nc(N3CCN(c4ccccc4F)CC3)ncc2C1	64%
C1CN(C(N2CCOCC2)N2CCOCC2)CCO1	104%
CCc1nnc(SCc2ccc(F)cc2Cl)c2cc3sccc3n12	93%
CCC1Oc2ccccc2N(CC(=O)NCc2ccccc2)C1=O (stereo not drawn)	-3% (active)
CCOC(=O)c1cnc2c(C)c(Cl)ccc2c1Nc1ccc(N2CCOCC2)cc1	60%
Cc1ccc(C2Nc3ccccc3-n3c(-c4ccccc4)c4c(=O)n(C)c(=O)n(C)c4c32)cc1 (stereo not drawn)	-8% (active)
O=C(CCCCCn1c(=O)c2sccc2n(Cc2ccc(Cl)cc2)c1=O)NCc1ccc2c(c1)OCO2	86%
COc1ccc(-n2nnc(-c3nc(-c4cccs4)no3)c2N)cc1OC	100%
CC(C)c1ccc(NC(=O)CN2C(=O)CSc3ccc(S(=O)(=O)N4CCCC4)cc32)cc1	91%
COc1ccccc1C(=O)n1nc(-c2ccccc2)nc1NCc1ccc(Cl)cc1	66%
CCN(C(=O)CSc1nc2ccccc2n1CC(=O)Nc1cccc(C#N)c1)c1ccccc1	124%
Cc1ccccc1Cn1c(C)c(CNCCCc2ccccc2)c(C(=O)O)c1C	98%
COc1cccc(CNC(=O)C(NS(=O)(=O)c2cccs2)C(C)C)c1 (stereo not drawn)	94%
CNC(=O)c1ccc2c(c1)N=C(C)c1cc(C)ccc1S2	80%
Cc1ccccc1Cn1c(=O)n(Cc2ccc(Cl)cc2)c(=O)c2cccnc21	82%
